Shown are actives, neighbours in structure and some others; about 1.6% of the full set was active somewhere.
NSD2 HMT inh: inhibitors of human histone methyltransferase NSD2. NSD2 peptide methylation, AlphaScreen, 120 min. AID 743445. O96028. inhibition, % at 12.5 µM. 0.54% of 310,000 active; in the data active = inhibition above about 50%
SIRT5 block: sirtuin-5 (human) deacylase inhibition. Purified SirT5, succinyl-peptide AMC, trypsin-coupled fluorescence. inhibition, % at 15 µM. 1.1% of 330,000 active; in the data active = inhibition above about 15%
Target sequence (Q9NXA8 whole entry, looked up): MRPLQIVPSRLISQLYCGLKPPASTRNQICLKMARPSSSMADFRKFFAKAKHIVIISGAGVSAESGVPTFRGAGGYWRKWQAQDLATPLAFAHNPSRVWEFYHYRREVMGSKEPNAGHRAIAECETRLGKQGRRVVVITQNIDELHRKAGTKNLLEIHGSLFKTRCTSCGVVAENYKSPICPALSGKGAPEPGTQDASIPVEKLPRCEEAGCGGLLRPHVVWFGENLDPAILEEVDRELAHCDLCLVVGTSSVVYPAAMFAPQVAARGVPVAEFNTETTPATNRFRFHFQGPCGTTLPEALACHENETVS
SUMO HTRF inh: SUMOylation inhibition; P63279; inhibition, % at 35 µM; HTRF SUMOylation assay, SAE1/SAE2 + UBC9, in vitro; 0.36% of 290,000 active; in the data active = inhibition above about 50%, passing the limit was not always enough
Target sequence (P63279 whole entry, looked up): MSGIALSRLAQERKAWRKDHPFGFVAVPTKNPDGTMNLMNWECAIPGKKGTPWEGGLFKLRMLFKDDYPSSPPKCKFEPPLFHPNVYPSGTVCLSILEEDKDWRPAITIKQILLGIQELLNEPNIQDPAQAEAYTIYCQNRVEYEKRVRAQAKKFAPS
Casp6 inh: blocks human caspase-6 cleavage activity. 0.53% of 350,000 active. AID 686996. P55212. purified caspase-6, Z-VEID-R110 cleavage fluorescence. inhibition, % at 12.5 µM;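 active = mean inhibition across replicates at least about 35%, with every replicate also reaching that limit, limit read from the data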;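 also: 0% = median of neutral control wells and 100% = no fluorescence left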
* marks the source's active call; other numbers are inactive results; ! = not confirmed by another sample.

What do the screens show for `CC(=C/c1ccccc1)/C=N/NC(=O)c1nnn(-c2nonc2N)c1CN1CCC(C)CC1`?
NSD2 HMT inh: -1; SIRT5 block: -7; SUMO HTRF inh: -6; Casp6 inh: 0

How did O=S(=O)(c1ccc(F)cc1)N1CCCCN2[C@H](CO)[C@@H](c3ccc(C#CC4CC4)cc3)[C@H]2C1 do in these assays?
SIRT5 block: 13; Casp6 inh: 0

What do the screens show for `N#Cc1c(-c2ccccc2)cc(-c2ccco2)c(C#N)c1N`?
SUMO HTRF inh: 53*

What do the screens show for `COc1ccc(S(=O)(=O)Nc2ccc3c(c2)C(=O)N([C@H](C)CO)C[C@@H](C)[C@@H](CN(C)S(=O)(=O)c2ccc(Cl)cc2)OCCCC[C@@H](C)O3)cc1`?
SIRT5 block: 11; Casp6 inh: 2

What do the screens show for `COCCNc1nc2ccccc2n2cnnc12`?
NSD2 HMT inh: -4; SIRT5 block: 17*; SUMO HTRF inh: 1; Casp6 inh: 3

What do the screens show for `COc1ccc(S(=O)(=O)Nc2ccc3c(c2)C(=O)N([C@@H](C)CO)C[C@@H](C)[C@H](CN(C)S(=O)(=O)c2ccccc2)OCCCC[C@H](C)O3)cc1`?
SIRT5 block: 22*; Casp6 inh: 2

Results for CCCC#Cc1cnc2c(c1)C(=O)N([C@H](C)CO)C[C@H](C)[C@H](CN(C)Cc1ccc(C(=O)O)cc1)O2 ?
SIRT5 block: 6; Casp6 inh: -2

Results for CCNC(=O)CSc1nnc(-c2cccs2)o1 ?
NSD2 HMT inh: -7; SIRT5 block: 18*; SUMO HTRF inh: 12; Casp6 inh: 3

What do the screens show for `Fc1ccc(/C=C/c2nnc(-c3cccs3)o2)cc1`?
NSD2 HMT inh: 51*; SIRT5 block: -4; SUMO HTRF inh: 2; Casp6 inh: -3

Results for Oc1ccc(/C=N\Nc2cc(N3CCOCC3)nc(N3CCOCC3)n2)c(O)c1 ?
NSD2 HMT inh: 153*; SIRT5 block: 3; SUMO HTRF inh: inconclusive; Casp6 inh: 7

What do the screens show for `CC(C)N1CC=C2C(C#N)=C(N)C(C#N)(C#N)[C@H](c3ccoc3)[C@H]2C1`?
SUMO HTRF inh: 56*

What do the screens show for `O=C(COC(=O)/C=C/c1ccc(Cl)cc1)NC1CC1`?
NSD2 HMT inh: 0; SIRT5 block: 21*; Casp6 inh: 2

Results for CN1CCN(S(=O)(=O)c2cccc(C(=O)N3CCN(c4ccccc4F)CC3)c2)CC1 ?
NSD2 HMT inh: 1; SIRT5 block: -4; Casp6 inh: 15

What do the screens show for `O=C(CCN1C(=O)/C(=C/c2ccco2)SC1=S)Nc1ccc(O)cc1C(=O)O`?
NSD2 HMT inh: 26; SIRT5 block: 48*; SUMO HTRF inh: 49; Casp6 inh: 70*

What do the screens show for `COc1ccc(C2CCCN2C(=S)Nc2ccc(C)c(C)c2)cc1OC` (configuration not stated)?
NSD2 HMT inh: 1; SIRT5 block: -3; SUMO HTRF inh: 5; Casp6 inh: -2

Results for O=C(O)CN1C(=O)/C(=C\C(Br)=C\c2ccccc2)SC1=S ?
NSD2 HMT inh: 55*; SIRT5 block: 5; SUMO HTRF inh: 12; Casp6 inh: 19

Results for C[C@@H]1CN([C@@H](C)CO)C(=O)c2cccc(NC(=O)Nc3ccccc3)c2O[C@@H]1CN(C)Cc1ccc(C(F)(F)F)cc1 ?
SIRT5 block: 103*; Casp6 inh: -1

What do the screens show for `O=C(O)/C=C/C(=O)Nc1ccc(Cc2ccc(NC(=O)/C=C/C(=O)O)cc2)cc1`?
NSD2 HMT inh: 30; SIRT5 block: 22*; SUMO HTRF inh: -6; Casp6 inh: 0

How did C[C@@H]1CN([C@@H](C)CO)S(=O)(=O)c2ccc(C3=CCCCC3)cc2O[C@H]1CN(C)C(=O)Nc1ccc2c(c1)OCO2 do in these assays?
SIRT5 block: 10; Casp6 inh: -1

How did CCN(CC)C(=O)CSc1nc(-c2ccccc2)cc(=O)[nH]1 do in these assays?
NSD2 HMT inh: -3; SIRT5 block: -3; SUMO HTRF inh: 19; Casp6 inh: 0

Results for CN(CC(=O)Nc1ccc(OC(F)(F)F)cc1)C(=O)c1ccccc1SCC(=O)N1CCCC1 ?
NSD2 HMT inh: -5; SIRT5 block: -1; Casp6 inh: 81*

What do the screens show for `COc1cccc(NC(=O)N2CC3(C2)[C@H](c2ccccc2)[C@@H](CO)N3C(=O)C2CC2)c1`?
SIRT5 block: 0; Casp6 inh: -1

Results for O=C1/C(=C/c2ccc([N+](=O)[O-])cc2)Oc2cc(O)ccc21 ?
NSD2 HMT inh: 5; SIRT5 block: 16*; SUMO HTRF inh: 7; Casp6 inh: 2

How did C[C@@H]1CN([C@H](C)CO)S(=O)(=O)c2ccc(/C=C/c3ccccc3)cc2O[C@H]1CN(C)C(=O)NC1CCCCC1 do in these assays?
SIRT5 block: 25*; Casp6 inh: -1

What do the screens show for `O=C(C[C@H]1CC[C@H]2[C@@H](COC[C@@H](O)CN2C(=O)c2ccncc2)O1)Nc1ccc(-c2ccccc2)cc1`?
SIRT5 block: 27*; Casp6 inh: 3

How did COc1ccccc1NC(=O)N1C[C@H](O)COC[C@@H]2O[C@H](CC(=O)NCCc3ccccc3)CC[C@H]21 do in these assays?
SIRT5 block: -3; Casp6 inh: 0

How did O=C(NNS(=O)(=O)c1ccc(F)cc1)c1ccccc1F do in these assays?
NSD2 HMT inh: -2; SIRT5 block: 4; SUMO HTRF inh: -1; Casp6 inh: 46*

How did CCC(=O)c1ccc(/C=C/c2nc3ccccc3n2C)o1 do in these assays?
NSD2 HMT inh: -29; SIRT5 block: -3; SUMO HTRF inh: 62*; Casp6 inh: 1

How did C[C@@H]1CN([C@@H](C)CO)C(=O)Cc2cc(NS(=O)(=O)c3ccc(F)cc3)ccc2O[C@H]1CN(C)S(C)(=O)=O do in these assays?
SIRT5 block: 1; Casp6 inh: -1

Results for C[C@@H]1CN([C@@H](C)CO)S(=O)(=O)c2ccc(C#CC3(O)CCCC3)cc2O[C@@H]1CN(C)C(=O)Cc1ccncc1 ?
SIRT5 block: 3

How did CCN(CC)c1ccc(S(=O)(=O)N2CCOCC2)cc1NC(=O)CNCc1ccccc1 do in these assays?
NSD2 HMT inh: 2; SIRT5 block: -2; SUMO HTRF inh: -14; Casp6 inh: 0

Results for CCCCN(Cc1cccs1)S(=O)(=O)c1ccc(-c2ccc(=O)[nH]n2)s1 ?
NSD2 HMT inh: 2; SIRT5 block: 0; SUMO HTRF inh: 11; Casp6 inh: 2

How did CCOC(=O)c1nn(-c2ccccc2)cc1O do in these assays?
NSD2 HMT inh: -1; SIRT5 block: 28*; SUMO HTRF inh: 9; Casp6 inh: 0

Results for CC(=O)NCc1ccc(C(=O)CN2C(=O)NC3(CCCCC3C)C2=O)s1 (configuration not stated) ?
NSD2 HMT inh: -2; SIRT5 block: 15*; Casp6 inh: 5

How did Cn1c(=O)c2cc(NC(=S)NC3CC3)ccc2n1Cc1ccccc1 do in these assays?
NSD2 HMT inh: 16; Casp6 inh: 58*

Results for Cc1ccc(-c2ccc3c(c2)O[C@@H](CN(C)C)[C@@H](C)CN([C@H](C)CO)S3(=O)=O)cc1 ?
SIRT5 block: 3; Casp6 inh: -1

Results for Brc1ccc(COc2ncnc3ccccc23)cc1 ?
NSD2 HMT inh: -4; SIRT5 block: -2; SUMO HTRF inh: 3; Casp6 inh: 2

What do the screens show for `Cc1ccc(C(c2c(NC(=O)c3ccco3)sc(C)c2C)N2CCOCC2)cc1` (configuration not stated)?
NSD2 HMT inh: 11; Casp6 inh: 0

Screening data: PubChem, several laboratories
